According to PubChem BioAssay:
The source made the active and inactive calls.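 How the source made its calls: active means normalized viability below 100% at a tested concentration; inactive means the rest.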

experiment: ovarian cancer cell viability with rucaparib, profiling panel, oncology-focused library, rucaparib conditional (AID 1508598); settings: patient-derived ovarian cancer cells, CellTiter-Glo viability, 144 h; at 0.000305 µM; OCI-P5x cells; without rucaparib; hits give low values

| Compound | viability |
| --- | --- |
| C[C@@H](N)C1CCC(C(=O)Nc2ccncc2)CC1 (stereo partly drawn) | 93.7% (active) |
| CC(C)c1onc(-c2c(Cl)cccc2Cl)c1COc1ccc(/C=C/c2cccc(C(=O)O)c2)c(Cl)c1 | 87.3% (active) |
| O=c1cc(N2CCOCC2)oc2c(-c3ccccc3)cccc12 | 83.4% (active) |
| Cc1ccc(S(=O)(=O)/C=C/C#N)cc1 | 102% (inactive) |
| C[C@H](NC(=O)Cc1cc(F)cc(F)c1)C(=O)N[C@H](C(=O)OC(C)(C)C)c1ccccc1 | 111% (inactive) |
| O=C(O)Cc1cccc(OCCCN(Cc2cccc(C(F)(F)F)c2Cl)CC(c2ccccc2)c2ccccc2)c1 | 111% (inactive) |

same assay, conditions: patient-derived ovarian cancer cells, CellTiter-Glo viability, 144 h; at 0.00122 µM; OCI-C5x cells; with rucaparib 10 µM; hits give low values; 100% = cells with rucaparib alone

| Compound | viability |
| --- | --- |
| C[C@@H](N)C1CCC(C(=O)Nc2ccncc2)CC1 (stereo partly drawn) | 112% (inactive) |
| CC(C)c1onc(-c2c(Cl)cccc2Cl)c1COc1ccc(/C=C/c2cccc(C(=O)O)c2)c(Cl)c1 | 107% (inactive) |
| O=c1cc(N2CCOCC2)oc2c(-c3ccccc3)cccc12 | 102% (inactive) |
| Cc1ccc(S(=O)(=O)/C=C/C#N)cc1 | 116% (inactive) |
| C[C@H](NC(=O)Cc1cc(F)cc(F)c1)C(=O)N[C@H](C(=O)OC(C)(C)C)c1ccccc1 | 103% (inactive) |
| O=C(O)Cc1cccc(OCCCN(Cc2cccc(C(F)(F)F)c2Cl)CC(c2ccccc2)c2ccccc2)c1 | 118% (inactive) |

same assay, conditions: patient-derived ovarian cancer cells, CellTiter-Glo viability, 144 h; at 0.00122 µM; OCI-C5x cells; without rucaparib; hits give low values

| Compound | viability |
| --- | --- |
| C[C@@H](N)C1CCC(C(=O)Nc2ccncc2)CC1 (stereo partly drawn) | 109% (inactive) |
| CC(C)c1onc(-c2c(Cl)cccc2Cl)c1COc1ccc(/C=C/c2cccc(C(=O)O)c2)c(Cl)c1 | 97.6% (active) |
| O=c1cc(N2CCOCC2)oc2c(-c3ccccc3)cccc12 | 103% (inactive) |
| Cc1ccc(S(=O)(=O)/C=C/C#N)cc1 | 111% (inactive) |
| C[C@H](NC(=O)Cc1cc(F)cc(F)c1)C(=O)N[C@H](C(=O)OC(C)(C)C)c1ccccc1 | 117% (inactive) |
| O=C(O)Cc1cccc(OCCCN(Cc2cccc(C(F)(F)F)c2Cl)CC(c2ccccc2)c2ccccc2)c1 | 129% (inactive) |

same assay, conditions: patient-derived ovarian cancer cells, CellTiter-Glo viability, 144 h; at 0.00122 µM; OCI-P5x cells; with rucaparib 20 µM; hits give low values; 100% = cells with rucaparib alone

| Compound | viability |
| --- | --- |
| C[C@@H](N)C1CCC(C(=O)Nc2ccncc2)CC1 (stereo partly drawn) | 96.3% (active) |
| CC(C)c1onc(-c2c(Cl)cccc2Cl)c1COc1ccc(/C=C/c2cccc(C(=O)O)c2)c(Cl)c1 | 99.3% (active) |
| O=c1cc(N2CCOCC2)oc2c(-c3ccccc3)cccc12 | 97.2% (active) |
| Cc1ccc(S(=O)(=O)/C=C/C#N)cc1 | 98.6% (active) |
| C[C@H](NC(=O)Cc1cc(F)cc(F)c1)C(=O)N[C@H](C(=O)OC(C)(C)C)c1ccccc1 | 109% (inactive) |
| O=C(O)Cc1cccc(OCCCN(Cc2cccc(C(F)(F)F)c2Cl)CC(c2ccccc2)c2ccccc2)c1 | 108% (inactive) |

same assay, conditions: patient-derived ovarian cancer cells, CellTiter-Glo viability, 144 h; at 0.00122 µM; OCI-P5x cells; without rucaparib; hits give low values

| Compound | viability |
| --- | --- |
| C[C@@H](N)C1CCC(C(=O)Nc2ccncc2)CC1 (stereo partly drawn) | 92.8% (active) |
| CC(C)c1onc(-c2c(Cl)cccc2Cl)c1COc1ccc(/C=C/c2cccc(C(=O)O)c2)c(Cl)c1 | 89.4% (active) |
| O=c1cc(N2CCOCC2)oc2c(-c3ccccc3)cccc12 | 86.3% (active) |
| Cc1ccc(S(=O)(=O)/C=C/C#N)cc1 | 106% (inactive) |
| C[C@H](NC(=O)Cc1cc(F)cc(F)c1)C(=O)N[C@H](C(=O)OC(C)(C)C)c1ccccc1 | 107% (inactive) |
| O=C(O)Cc1cccc(OCCCN(Cc2cccc(C(F)(F)F)c2Cl)CC(c2ccccc2)c2ccccc2)c1 | 95.8% (active) |

same assay, conditions: patient-derived ovarian cancer cells, CellTiter-Glo viability, 144 h; at 0.00488 µM; OCI-C5x cells; with rucaparib 10 µM; hits give low values; 100% = cells with rucaparib alone

| Compound | viability |
| --- | --- |
| C[C@@H](N)C1CCC(C(=O)Nc2ccncc2)CC1 (stereo partly drawn) | 115% (inactive) |
| CC(C)c1onc(-c2c(Cl)cccc2Cl)c1COc1ccc(/C=C/c2cccc(C(=O)O)c2)c(Cl)c1 | 103% (inactive) |
| O=c1cc(N2CCOCC2)oc2c(-c3ccccc3)cccc12 | 93% (active) |
| Cc1ccc(S(=O)(=O)/C=C/C#N)cc1 | 116% (inactive) |
| C[C@H](NC(=O)Cc1cc(F)cc(F)c1)C(=O)N[C@H](C(=O)OC(C)(C)C)c1ccccc1 | 108% (inactive) |
| O=C(O)Cc1cccc(OCCCN(Cc2cccc(C(F)(F)F)c2Cl)CC(c2ccccc2)c2ccccc2)c1 | 115% (inactive) |

same assay, conditions: patient-derived ovarian cancer cells, CellTiter-Glo viability, 144 h; at 0.00488 µM; OCI-C5x cells; without rucaparib; hits give low values

| Compound | viability |
| --- | --- |
| C[C@@H](N)C1CCC(C(=O)Nc2ccncc2)CC1 (stereo partly drawn) | 112% (inactive) |
| CC(C)c1onc(-c2c(Cl)cccc2Cl)c1COc1ccc(/C=C/c2cccc(C(=O)O)c2)c(Cl)c1 | 97.6% (active) |
| O=c1cc(N2CCOCC2)oc2c(-c3ccccc3)cccc12 | 104% (inactive) |
| Cc1ccc(S(=O)(=O)/C=C/C#N)cc1 | 123% (inactive) |
| C[C@H](NC(=O)Cc1cc(F)cc(F)c1)C(=O)N[C@H](C(=O)OC(C)(C)C)c1ccccc1 | 126% (inactive) |
| O=C(O)Cc1cccc(OCCCN(Cc2cccc(C(F)(F)F)c2Cl)CC(c2ccccc2)c2ccccc2)c1 | 125% (inactive) |

same assay, conditions: patient-derived ovarian cancer cells, CellTiter-Glo viability, 144 h; at 0.00488 µM; OCI-P5x cells; with rucaparib 20 µM; hits give low values; 100% = cells with rucaparib alone

| Compound | viability |
| --- | --- |
| C[C@@H](N)C1CCC(C(=O)Nc2ccncc2)CC1 (stereo partly drawn) | 99.1% (active) |
| CC(C)c1onc(-c2c(Cl)cccc2Cl)c1COc1ccc(/C=C/c2cccc(C(=O)O)c2)c(Cl)c1 | 102% (inactive) |
| O=c1cc(N2CCOCC2)oc2c(-c3ccccc3)cccc12 | 99.1% (active) |
| Cc1ccc(S(=O)(=O)/C=C/C#N)cc1 | 94.4% (active) |
| C[C@H](NC(=O)Cc1cc(F)cc(F)c1)C(=O)N[C@H](C(=O)OC(C)(C)C)c1ccccc1 | 106% (inactive) |
| O=C(O)Cc1cccc(OCCCN(Cc2cccc(C(F)(F)F)c2Cl)CC(c2ccccc2)c2ccccc2)c1 | 106% (inactive) |
